Only some compounds are listed: those with a hit (about 8% of all), similar ones and a draw of the others.
HT1080 IDH1KD tx = kills HT-1080 cells with IDH1 knockdown | 2% of 360,000 active | HT-1080 IDH1 knockdown viability, ATP luminescence, 48 h | Potency, µM (doses to about 46.1 µM), inactives show at the top dose activity, negative = toxicity, usual class: cytotoxic;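 further: 0% = DMSO wells and -100% = cell-free medium wells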
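Cytotoxicity counter-line: IDH1KD HT-1080, 48 h, CellTiter-Glo. Curves classed by r2, magnitude and activity.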
KB-3-1 tox = KB-3-1 parental cell cytotoxicity; KB-3-1 viability, CellTiter-Glo ATP luminescence, 72 h; Potency, µM (top dose mostly 46.1 µM), actives largely listed as cytotoxic; 1.4% of 400,000 active; AID 1347075; further: on the % scale 0 is the no-effect control and ±100 the full control effect; nearly all actives have a fitted effect of over 60% in size
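KB-3-1 parental drug-naive adenocarcinoma cells in DMEM/10% FBS, incubated 72 h at 37 C with pin-transferred compounds across a concentration series. Viability by CellTiter-Glo luminescence; concentration-response curves fitted after normalization.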
KB-V1 cytotox = kills drug-selected multidrug resistant KB-V1 cells; 3.4% of 400,000 active; Potency, µM (top dose mostly 46.1 µM), hits mostly cytotoxic; AID 1347076; KB-V1 MDR cells viability, CellTiter-Glo, 72 h; further: on the % scale 0 is the no-effect control and ±100 the full control effect; nearly all actives have a fitted effect of over 60% in size
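In this primary screen, KB-V1 cells overexpressing P-gp are incubated with library compounds (lowest to highest concentration) for 72 h at 37 degrees C before a luminescent ATP viability read.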
MCF10A rerep = inducers of DNA re-replication in MCF 10A breast cells | MCF 10A DNA re-replication, Hoechst nuclear intensity, 48 h | Potency, µM (series often up to 46.1 µM), for the others: at the highest dose activity, positive = re-replication, most hits filed as activators | 2.9% of 350,000 active; further: % of control where 0% means no effect; nearly all actives have a fitted effect of over 50% in size
SW480 rerep = DNA re-replication induction in SW480 cells; SW480 DNA re-replication, Hoechst DNA content imaging, 48 h; 1.8% of 340,000 active; Potency, µM (doses to about 46.1 µM), for the others: top-dose re-replication activation, usual class: activators; further: % of control where 0% means no effect; nearly all actives have a fitted effect of over 55% in size
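Per well, 250 cells were exposed to pinned compound for 48 hr. Nuclear DNA was visualised with Hoechst (40 min, 37 C) and total object intensity recorded by fluorescence scanning.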
HT1080NT lethal = kills 2HG-producing HT-1080-NT fibrosarcoma cells; HT-1080-NT fibrosarcoma viability, CellTiter-Glo ATP luminescence, 48 h; Potency, µM (highest dose often 46.1 µM), inactives show top-dose activity, negative = less viability, hits mostly cytotoxic; 1.6% of 360,000 active;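 further: NT is the 2HG producing partner of a matched IDH1 knockdown line; 0% = DMSO-treated cells and -100% = media-only wells without cells; nearly all actives have a fitted effect of over 55% in size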
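Compounds were tested in concentration-response format on HT-1080-NT cells for 48 hours at 37 degrees C. Cell viability came from CellTiter-Glo luminescence; curves were classified by r2, response magnitude and activity.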
* hit, by the source's call; i = inactive; ? = inconclusive; / = no result shown; ! = not confirmed by another sample. The call rests on the fitted dose curve; in most records, active means well fitted curve in the direction sought with a large enough effect; inconclusive means small, poorly fitted or top-dose-only effect, or another doubt; inactive means no such curve, though single readings can be large; an effect the other way counts as inactive or inconclusive. Potency means the concentration at half of the fitted maximal effect.

SMILES	HT1080 IDH1KD tx	KB-3-1 tox	KB-V1 cytotox	MCF10A rerep	SW480 rerep	HT1080NT lethal
CCOc1ccccc1NC(=O)CSc1nc2cc(OC)c(OC)cc2c2nc(CCn3c(C)nc4ccccc43)nn12	/	i	i	/	/	/
O=C(N/N=C\c1ccc(-c2ccccc2[N+](=O)[O-])o1)C1COc2ccccc2O1 (centres undefined)	8%	i	i	2%	?	9%
O=C(CSc1cccc2cccnc12)OCC(=O)c1ccccc1	33µM*	i	i	?	?	29µM*
COc1cccc(CNc2ncnc3onc(C)c23)c1	/	21µM*	i	/	/	/
C=C(C)COc1ccc(-c2ncncc2-c2ccc(Br)cc2)c(O)c1	-28%	i	i	?	1%	?
CCOC(=O)c1c(C)oc2nc(C)nc(N3CCN(c4cccc(C)c4C)CC3)c12	/	i	i	/	/	/
CCCCNC(=O)c1nc(-c2cc3ccccc3[nH]2)oc1-c1ccccc1	-9%	i	8.2µM*	/	/	-16%
CCc1nc2ccc(C(=O)Nc3cc(-c4ccccc4)ccc3OC)cn2c1N(CC)CCN(C)C	13µM*	?	?	/	/	18µM*
O=C(N/N=C/c1ccccn1)c1cc(Br)ccc1O	?	i	i	?	4.1µM*	-20%
Cc1nc(SCC(=O)N2CCN(c3ccccn3)CC2)c(C#N)c(C)c1C	7%	i	7.3µM*	1%	-8%	8%
Cc1ccc(C(=O)Nc2cccc(-c3cnc4ccccc4n3)c2)cc1	20%	i	i	1%	-3%	-6%
Cc1ccc2nc(SCc3nc(-c4ccccc4C)no3)[nH]c2c1	/	i	?	/	/	/
CCn1nc(NC(=O)Cc2ccc(OC)cc2)c2cc3cc(C)ccc3nc21	0%	?	i	1.8µM*	7.3µM*	13%
O=S(=O)(Nc1ccc(O)c(Sc2nc3ccccc3s2)c1)c1ccc(Cl)cc1	-17%	?	16µM*	21µM*	-136%	2%
CCc1ccc(CNC(=O)c2ccc(Cn3c(=O)c4cccn4c4cccnc43)cc2)cc1	/	i	i	/	/	/
COc1ccc(/C=C2\NC(=O)C(C=NCc3ccccc3)=C2O)cc1	-18%	i	i	3%	-3%	4%
Cc1ccccc1OCC(=O)Nc1ccc(S(=O)(=O)N(Cc2ccccc2)c2ccccc2)cc1	/	i	i	/	/	/
Cc1oc(-c2ccc(Cl)cc2)nc1CN1CCCC(C(=O)NCc2cccnc2)C1 (centres undefined)	?	2.6µM*	2.3µM*	-2%	-2%	?
COc1ccc(NC(=O)COc2ccc(N(C)S(=O)(=O)c3ccc(Cl)cc3)cc2)cc1OC	-28%	21µM*	0.92µM*	14%	1%	-7%
CCCCOc1ccc(C(=O)NCCc2sc3nc(-c4ccc(OC)cc4)nn3c2C)cc1	/	i	i	/	/	/
Cn1ncc2c(NCc3ccc(F)cc3)ncnc21	/	i	i	/	/	/
O=C(O)c1ccc(-c2ccc(/C=C3\NC(=O)N(Cc4ccc(Cl)cc4)C3=O)o2)cc1Cl	?	?	i	11µM*	7.3µM*	-13%
Cc1cc2c3c([nH]c2cc1S(=O)(=O)N1CCC2(CC1)OCCO2)CC(C)(C)CC3=O	-5%	i	i	23µM*	?	-28%
COc1cccc(/C=N/Nc2cc(N3CCOCC3)ncn2)c1O	5.8µM*	10µM*	i	?	?	?
O=C(N/N=C/c1ccc(O)c(O)c1O)/C(=C/c1ccc([N+](=O)[O-])cc1)NC(=O)c1ccccc1	15µM*	i	i	0%	20%	?
SMILES	HT1080 IDH1KD tx	KB-3-1 tox	KB-V1 cytotox	MCF10A rerep	SW480 rerep	HT1080NT lethal
Cc1ccc(-n2[nH]c(C)c(/C=N/Nc3ccc([N+](=O)[O-])cc3[N+](=O)[O-])c2=O)cc1	23µM*	?	16µM*	27%	?	?
Cc1ccc(C(=O)Nc2ccc3c(c2)N(C)C(=O)c2ccccc2S3)cc1F	/	8.2µM*	6.5µM*	/	/	/
Cc1nc(NCC2CCCO2)nc2c1C(=O)CC(C)(C)C2 (centres undefined)	5%	i	21µM*	?	2%	-13%
CCOc1ccc(Br)cc1S(=O)(=O)Nc1ccc(NC(=O)c2ccccc2C)cc1	-3%	i	i	-3%	0%	-5%
CCc1nc2ccc(C(=O)N3CCN(c4ccccc4)CC3)cn2c1N(C)CCC(C)C	6.5µM*	?	23µM*	/	/	?
O=C(CSc1ncc2c(n1)-c1ccccc1N(Cc1ccc(Cl)cc1)S2(=O)=O)c1ccc(Cl)cc1	/	i	i	/	/	/
COc1ccc(-c2ccc(CCC(=O)O)n2-c2ccccc2O)cc1	?	?	i	1.8µM*	21µM*	?
